Results published in publication PMC7862700, “An all-to-all approach to the identification of sequence-specific readers for epigenetic DNA modifications on cytosine”.

What was measured:
Test in all cases: DAPPL (digital affinity profiling via proximity ligation, sequencing); 10 mM Tris-HCl pH 7.5, 50 mM NaCl, 1 mM DTT, 4% glycerol, room temperature, 30 min; GST-TFs on glutathione beads, 16-mer random dsDNA library, 0.1% formaldehyde crosslink after washing; high values mean tight binding
Details in all cases: protein: recombinant; tags: N-terminal GST; dsDNA, one strand shown
FLI1 = target: T1, FLI1 (Homo sapiens, UniProt Q01543 1-452)
T1 sequence: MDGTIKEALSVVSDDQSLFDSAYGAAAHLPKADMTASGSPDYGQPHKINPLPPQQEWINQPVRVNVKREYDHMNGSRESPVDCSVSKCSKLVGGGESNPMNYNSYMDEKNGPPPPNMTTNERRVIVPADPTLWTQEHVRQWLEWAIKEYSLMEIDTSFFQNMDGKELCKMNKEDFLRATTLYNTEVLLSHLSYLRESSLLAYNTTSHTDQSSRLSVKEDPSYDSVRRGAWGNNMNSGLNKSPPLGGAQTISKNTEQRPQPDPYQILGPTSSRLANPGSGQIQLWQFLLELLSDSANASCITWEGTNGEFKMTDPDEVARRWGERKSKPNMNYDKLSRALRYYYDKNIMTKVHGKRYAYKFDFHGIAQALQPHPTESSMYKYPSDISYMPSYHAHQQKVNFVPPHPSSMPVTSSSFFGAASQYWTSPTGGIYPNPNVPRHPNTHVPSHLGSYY
Method in brief: (§1)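 Yeast served to express human transcription factors as GST fusions, which were then captured on glutathione beads and labelled with DNA barcodes. Pooled with a tag-only sample, they were incubated with 200 nmole of a 16-mer random double-stranded DNA library for 30 min at room temperature in Tris/NaCl/DTT/glycerol buffer, washed, crosslinked with 0.1% formaldehyde, ligated by proximity, amplified by PCR and sequenced. Dividing each hexamer's read frequency for a factor by its frequency for the tag-only sample gives the binding signal.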

ELK1 = target: T2, ELK1 (Homo sapiens, UniProt P19419 1-428)
T2 sequence: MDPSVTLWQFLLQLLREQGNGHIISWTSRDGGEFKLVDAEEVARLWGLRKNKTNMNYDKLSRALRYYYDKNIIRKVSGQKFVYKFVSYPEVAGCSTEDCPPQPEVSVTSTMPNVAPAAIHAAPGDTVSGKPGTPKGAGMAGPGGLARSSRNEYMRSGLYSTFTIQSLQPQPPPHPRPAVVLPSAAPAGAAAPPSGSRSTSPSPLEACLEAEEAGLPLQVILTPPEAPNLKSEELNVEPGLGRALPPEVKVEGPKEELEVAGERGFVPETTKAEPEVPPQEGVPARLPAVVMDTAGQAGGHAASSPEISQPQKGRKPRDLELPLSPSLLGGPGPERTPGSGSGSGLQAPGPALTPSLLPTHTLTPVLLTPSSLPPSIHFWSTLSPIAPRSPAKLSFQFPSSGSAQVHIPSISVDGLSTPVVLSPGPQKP
Method in brief: as §1

ERG = target: T3, ERG (Homo sapiens, UniProt P11308 1-479)
T3 sequence: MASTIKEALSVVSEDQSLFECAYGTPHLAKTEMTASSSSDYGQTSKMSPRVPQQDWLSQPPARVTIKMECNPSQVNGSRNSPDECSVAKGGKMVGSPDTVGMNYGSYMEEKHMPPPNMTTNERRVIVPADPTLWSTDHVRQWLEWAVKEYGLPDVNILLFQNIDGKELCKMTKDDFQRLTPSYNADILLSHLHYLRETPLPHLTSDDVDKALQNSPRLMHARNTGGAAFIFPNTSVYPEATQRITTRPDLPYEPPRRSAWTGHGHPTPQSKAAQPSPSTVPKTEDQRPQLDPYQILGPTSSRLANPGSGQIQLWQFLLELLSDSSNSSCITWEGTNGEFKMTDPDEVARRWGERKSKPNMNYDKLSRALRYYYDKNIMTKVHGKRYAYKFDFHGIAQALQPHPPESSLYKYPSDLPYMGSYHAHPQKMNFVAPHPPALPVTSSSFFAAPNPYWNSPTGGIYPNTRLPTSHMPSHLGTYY
Method in brief: as §1

ELF1 = ELF1 (Homo sapiens, UniProt P32519 1-619)
ELF1, sequence (P32519 whole entry): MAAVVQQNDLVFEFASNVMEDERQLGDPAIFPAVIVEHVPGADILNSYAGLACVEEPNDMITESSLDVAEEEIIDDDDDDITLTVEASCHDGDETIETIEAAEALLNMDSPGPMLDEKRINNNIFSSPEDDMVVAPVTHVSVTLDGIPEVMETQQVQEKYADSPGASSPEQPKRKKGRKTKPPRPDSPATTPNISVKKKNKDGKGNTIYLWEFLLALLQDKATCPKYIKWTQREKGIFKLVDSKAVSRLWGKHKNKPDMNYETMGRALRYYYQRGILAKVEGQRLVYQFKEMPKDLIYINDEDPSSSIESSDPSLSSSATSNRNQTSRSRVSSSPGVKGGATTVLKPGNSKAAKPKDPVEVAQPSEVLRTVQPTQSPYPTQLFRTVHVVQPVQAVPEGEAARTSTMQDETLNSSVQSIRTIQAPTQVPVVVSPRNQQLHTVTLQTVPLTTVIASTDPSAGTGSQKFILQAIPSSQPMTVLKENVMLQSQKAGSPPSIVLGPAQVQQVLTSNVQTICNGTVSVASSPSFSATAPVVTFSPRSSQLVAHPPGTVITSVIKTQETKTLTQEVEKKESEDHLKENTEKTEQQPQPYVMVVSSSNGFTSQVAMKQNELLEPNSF
Method in brief: as §1

EHF = target: T4, EHF (Homo sapiens, UniProt Q9NZC4 1-300)
T4 sequence: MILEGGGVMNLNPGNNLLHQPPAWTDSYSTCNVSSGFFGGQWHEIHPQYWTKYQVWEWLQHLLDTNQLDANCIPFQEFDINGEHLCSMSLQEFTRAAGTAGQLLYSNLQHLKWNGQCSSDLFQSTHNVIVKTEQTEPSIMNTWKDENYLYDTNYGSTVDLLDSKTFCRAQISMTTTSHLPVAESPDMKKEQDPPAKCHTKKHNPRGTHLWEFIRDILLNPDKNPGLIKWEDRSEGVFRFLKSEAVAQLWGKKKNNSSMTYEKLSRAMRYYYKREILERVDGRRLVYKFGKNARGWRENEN
Method in brief: as §1

SPIB = SPIB (Homo sapiens, UniProt Q01892 1-262)
SPIB, sequence (Q01892 whole entry): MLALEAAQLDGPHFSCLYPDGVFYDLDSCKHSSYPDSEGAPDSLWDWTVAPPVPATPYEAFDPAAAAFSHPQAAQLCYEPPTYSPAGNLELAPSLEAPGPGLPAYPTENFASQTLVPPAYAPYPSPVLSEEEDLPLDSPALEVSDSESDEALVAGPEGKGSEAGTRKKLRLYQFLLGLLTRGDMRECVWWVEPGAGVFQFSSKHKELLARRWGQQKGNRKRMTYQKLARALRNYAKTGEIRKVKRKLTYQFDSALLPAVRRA
Method in brief: as §1

ELK3 = target: T5, ELK3 (Homo sapiens, UniProt P41970 1-407)
T5 sequence: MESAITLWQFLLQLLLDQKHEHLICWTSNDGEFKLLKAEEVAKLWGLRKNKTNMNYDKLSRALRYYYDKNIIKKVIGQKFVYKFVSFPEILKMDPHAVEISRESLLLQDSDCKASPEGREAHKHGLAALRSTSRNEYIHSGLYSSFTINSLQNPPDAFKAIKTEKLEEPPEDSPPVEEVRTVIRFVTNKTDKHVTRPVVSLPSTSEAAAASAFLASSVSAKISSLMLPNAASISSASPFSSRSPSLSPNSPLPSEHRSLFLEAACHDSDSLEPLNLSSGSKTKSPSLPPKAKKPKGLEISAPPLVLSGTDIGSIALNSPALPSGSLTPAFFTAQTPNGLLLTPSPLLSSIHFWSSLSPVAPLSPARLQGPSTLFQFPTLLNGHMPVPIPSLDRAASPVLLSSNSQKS
Method in brief: as §1

SPIC = target: T6, SPIC (Homo sapiens, UniProt Q8N5J4 1-248)
T6 sequence: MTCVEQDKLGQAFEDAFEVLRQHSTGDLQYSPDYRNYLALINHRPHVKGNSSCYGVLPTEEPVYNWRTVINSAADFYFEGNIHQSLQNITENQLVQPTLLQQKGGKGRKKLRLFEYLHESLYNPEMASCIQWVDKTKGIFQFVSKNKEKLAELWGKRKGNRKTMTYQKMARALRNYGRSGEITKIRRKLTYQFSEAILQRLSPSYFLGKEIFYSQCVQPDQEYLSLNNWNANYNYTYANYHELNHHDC
Method in brief: as §1

ELF4 = ELF4 (Homo sapiens, UniProt Q99607 1-663)
ELF4, sequence (Q99607 whole entry): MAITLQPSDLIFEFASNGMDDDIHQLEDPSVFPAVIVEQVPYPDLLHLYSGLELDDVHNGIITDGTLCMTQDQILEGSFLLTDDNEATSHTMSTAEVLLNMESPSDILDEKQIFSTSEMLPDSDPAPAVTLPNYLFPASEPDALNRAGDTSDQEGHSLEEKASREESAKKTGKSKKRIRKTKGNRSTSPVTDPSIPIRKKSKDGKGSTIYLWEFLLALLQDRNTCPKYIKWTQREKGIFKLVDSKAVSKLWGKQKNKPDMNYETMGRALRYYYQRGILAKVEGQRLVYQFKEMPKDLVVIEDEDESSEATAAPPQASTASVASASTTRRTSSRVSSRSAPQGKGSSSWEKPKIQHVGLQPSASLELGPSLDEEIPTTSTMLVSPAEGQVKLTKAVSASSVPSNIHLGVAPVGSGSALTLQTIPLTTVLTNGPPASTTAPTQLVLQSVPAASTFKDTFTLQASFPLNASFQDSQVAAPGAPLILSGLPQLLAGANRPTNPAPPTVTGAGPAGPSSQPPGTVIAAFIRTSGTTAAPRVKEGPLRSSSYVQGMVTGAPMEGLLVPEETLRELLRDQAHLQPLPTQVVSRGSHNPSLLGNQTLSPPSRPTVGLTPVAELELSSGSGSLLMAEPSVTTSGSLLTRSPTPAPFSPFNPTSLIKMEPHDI
Method in brief: as §1

ELK4 = target: T7, ELK4 (Homo sapiens, UniProt P28324-2 1-405)
T7 sequence: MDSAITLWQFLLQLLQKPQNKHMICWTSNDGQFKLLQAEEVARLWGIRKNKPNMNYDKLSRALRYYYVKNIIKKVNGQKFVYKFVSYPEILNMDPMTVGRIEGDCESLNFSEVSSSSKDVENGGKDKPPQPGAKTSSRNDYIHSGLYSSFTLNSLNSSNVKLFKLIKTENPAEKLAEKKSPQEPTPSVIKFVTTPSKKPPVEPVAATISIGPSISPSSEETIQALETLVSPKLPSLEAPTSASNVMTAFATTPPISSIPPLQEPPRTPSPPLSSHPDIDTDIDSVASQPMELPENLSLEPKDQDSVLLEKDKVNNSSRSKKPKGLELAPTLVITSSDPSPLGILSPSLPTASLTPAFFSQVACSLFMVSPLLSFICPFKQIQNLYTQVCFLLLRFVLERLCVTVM
Method in brief: as §1

ELF3 = target: T8, ELF3 (Homo sapiens, UniProt P78545 1-371)
T8 sequence: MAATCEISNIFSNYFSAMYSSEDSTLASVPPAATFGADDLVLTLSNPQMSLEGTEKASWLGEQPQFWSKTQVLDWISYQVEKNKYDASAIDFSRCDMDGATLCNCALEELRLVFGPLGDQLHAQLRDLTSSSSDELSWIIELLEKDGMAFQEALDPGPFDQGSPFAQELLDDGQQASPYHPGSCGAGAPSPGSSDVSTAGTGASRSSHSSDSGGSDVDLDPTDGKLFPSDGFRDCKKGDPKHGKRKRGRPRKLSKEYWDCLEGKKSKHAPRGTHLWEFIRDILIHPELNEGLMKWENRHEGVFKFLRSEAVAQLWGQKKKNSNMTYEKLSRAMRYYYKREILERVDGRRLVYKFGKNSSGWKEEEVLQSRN
Method in brief: as §1

ETV1 = ETV1 (Homo sapiens, UniProt P50549 1-477)
ETV1, sequence (P50549 whole entry): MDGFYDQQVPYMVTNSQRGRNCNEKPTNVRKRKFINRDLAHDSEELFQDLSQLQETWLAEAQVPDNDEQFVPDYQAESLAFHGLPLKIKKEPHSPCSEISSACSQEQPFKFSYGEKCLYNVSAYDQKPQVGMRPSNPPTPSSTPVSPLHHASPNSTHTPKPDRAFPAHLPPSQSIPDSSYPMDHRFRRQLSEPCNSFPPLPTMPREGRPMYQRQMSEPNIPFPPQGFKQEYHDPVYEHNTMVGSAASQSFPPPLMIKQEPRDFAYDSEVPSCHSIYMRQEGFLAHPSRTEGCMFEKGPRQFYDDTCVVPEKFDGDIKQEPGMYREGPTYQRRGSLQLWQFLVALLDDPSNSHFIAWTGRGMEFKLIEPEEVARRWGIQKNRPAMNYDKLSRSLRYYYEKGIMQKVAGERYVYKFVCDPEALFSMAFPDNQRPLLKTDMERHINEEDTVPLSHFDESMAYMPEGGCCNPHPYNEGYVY
Method in brief: as §1

ERF = target: T9, ERF (Homo sapiens, UniProt P50548 1-548)
T9 sequence: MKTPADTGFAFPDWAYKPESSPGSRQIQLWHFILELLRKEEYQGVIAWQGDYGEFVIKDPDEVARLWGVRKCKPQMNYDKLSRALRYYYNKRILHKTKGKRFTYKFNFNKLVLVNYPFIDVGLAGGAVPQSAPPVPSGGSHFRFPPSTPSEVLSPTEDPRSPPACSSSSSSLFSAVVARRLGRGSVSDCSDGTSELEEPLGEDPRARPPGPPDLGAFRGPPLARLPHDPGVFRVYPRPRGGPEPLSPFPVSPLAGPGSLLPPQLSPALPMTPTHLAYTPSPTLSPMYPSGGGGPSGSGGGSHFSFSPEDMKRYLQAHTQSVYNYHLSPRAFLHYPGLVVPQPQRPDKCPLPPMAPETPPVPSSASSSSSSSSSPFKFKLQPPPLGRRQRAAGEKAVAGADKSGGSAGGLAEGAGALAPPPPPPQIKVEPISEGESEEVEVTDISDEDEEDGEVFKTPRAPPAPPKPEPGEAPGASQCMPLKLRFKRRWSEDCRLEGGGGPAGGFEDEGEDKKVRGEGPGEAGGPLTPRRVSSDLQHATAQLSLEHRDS
Method in brief: as §1

ETV3L = target: T10, ETV3L (Homo sapiens, UniProt Q6ZN32 1-361)
T10 sequence: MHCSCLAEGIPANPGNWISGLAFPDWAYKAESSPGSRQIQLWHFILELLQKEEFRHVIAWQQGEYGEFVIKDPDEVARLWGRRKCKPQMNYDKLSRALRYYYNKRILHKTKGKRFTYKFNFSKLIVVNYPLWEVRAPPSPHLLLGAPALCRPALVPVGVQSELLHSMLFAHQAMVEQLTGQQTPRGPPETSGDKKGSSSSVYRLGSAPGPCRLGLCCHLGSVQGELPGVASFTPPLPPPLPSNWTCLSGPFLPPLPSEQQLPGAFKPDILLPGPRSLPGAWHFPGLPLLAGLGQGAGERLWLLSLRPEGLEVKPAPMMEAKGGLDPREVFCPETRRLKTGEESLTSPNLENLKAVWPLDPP
Method in brief: as §1

ETS2 = target: T11, ETS2 (Homo sapiens, UniProt P15036 1-469)
T11 sequence: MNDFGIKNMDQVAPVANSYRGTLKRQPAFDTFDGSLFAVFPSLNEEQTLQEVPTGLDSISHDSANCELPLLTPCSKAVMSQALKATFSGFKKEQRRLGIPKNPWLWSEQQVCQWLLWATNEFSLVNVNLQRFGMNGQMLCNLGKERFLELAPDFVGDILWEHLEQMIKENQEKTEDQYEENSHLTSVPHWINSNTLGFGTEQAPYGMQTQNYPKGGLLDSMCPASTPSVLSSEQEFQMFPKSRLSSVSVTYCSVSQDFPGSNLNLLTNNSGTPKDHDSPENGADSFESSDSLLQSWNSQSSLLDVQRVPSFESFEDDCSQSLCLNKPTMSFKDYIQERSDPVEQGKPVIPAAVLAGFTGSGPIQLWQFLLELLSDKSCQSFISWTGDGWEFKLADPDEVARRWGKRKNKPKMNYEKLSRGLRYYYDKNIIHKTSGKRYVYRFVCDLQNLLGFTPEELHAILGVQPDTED
Method in brief: as §1

ETV7 = target: T12, ETV7 (Homo sapiens, UniProt Q9Y603 1-341)
T12 sequence: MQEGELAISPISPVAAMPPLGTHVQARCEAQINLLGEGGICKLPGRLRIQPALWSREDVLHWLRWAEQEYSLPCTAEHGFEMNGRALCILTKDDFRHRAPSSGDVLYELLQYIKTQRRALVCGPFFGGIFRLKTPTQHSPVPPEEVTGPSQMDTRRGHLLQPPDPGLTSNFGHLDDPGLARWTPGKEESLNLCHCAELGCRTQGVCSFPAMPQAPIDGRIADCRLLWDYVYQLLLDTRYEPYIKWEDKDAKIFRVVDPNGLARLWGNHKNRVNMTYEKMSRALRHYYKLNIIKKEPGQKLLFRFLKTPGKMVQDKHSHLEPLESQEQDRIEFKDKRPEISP
Method in brief: as §1

ETV3 = target: T13, ETV3 (Homo sapiens, UniProt P41162-2 1-143)
T13 sequence: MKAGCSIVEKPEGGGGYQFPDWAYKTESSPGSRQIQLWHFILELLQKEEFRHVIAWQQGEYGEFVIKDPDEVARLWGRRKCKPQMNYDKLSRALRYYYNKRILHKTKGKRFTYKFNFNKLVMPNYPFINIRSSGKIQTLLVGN
Method in brief: as §1

ETV6 = ETV6 (Homo sapiens, UniProt P41212 1-452)
ETV6, sequence (P41212 whole entry): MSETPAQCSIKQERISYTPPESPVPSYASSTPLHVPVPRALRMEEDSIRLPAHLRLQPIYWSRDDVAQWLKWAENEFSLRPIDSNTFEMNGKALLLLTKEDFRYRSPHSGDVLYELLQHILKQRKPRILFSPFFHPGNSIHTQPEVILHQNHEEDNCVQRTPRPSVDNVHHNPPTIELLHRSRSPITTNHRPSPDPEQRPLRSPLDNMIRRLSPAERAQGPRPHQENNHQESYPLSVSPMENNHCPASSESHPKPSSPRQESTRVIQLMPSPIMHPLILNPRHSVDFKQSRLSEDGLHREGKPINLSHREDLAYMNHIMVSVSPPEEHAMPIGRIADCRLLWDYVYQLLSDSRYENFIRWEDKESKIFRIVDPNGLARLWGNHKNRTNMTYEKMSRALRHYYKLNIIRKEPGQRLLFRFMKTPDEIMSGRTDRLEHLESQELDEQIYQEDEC
Method in brief: as §1

GCCGCT
binding signal (FLI1): 1.09 fold enrichment (6-mer frequency, TF over GST control)
binding signal (ELK1): 1.08 fold enrichment (6-mer frequency, TF over GST control)
binding signal (ERG): 1.07 fold enrichment (6-mer frequency, TF over GST control)
binding signal (ELF1): 1.12 fold enrichment (6-mer frequency, TF over GST control)
binding signal (EHF): 1.04 fold enrichment (6-mer frequency, TF over GST control)
binding signal (SPIB): 1.1 fold enrichment (6-mer frequency, TF over GST control)
binding signal (ELK3): 1.06 fold enrichment (6-mer frequency, TF over GST control)
binding signal (SPIC): 1.19 fold enrichment (6-mer frequency, TF over GST control)
binding signal (ELF4): 1.14 fold enrichment (6-mer frequency, TF over GST control)
binding signal (ELK4): 1.1 fold enrichment (6-mer frequency, TF over GST control)
binding signal (ELF3): 1.1 fold enrichment (6-mer frequency, TF over GST control)
binding signal (ETV1): 1.15 fold enrichment (6-mer frequency, TF over GST control)
binding signal (ERF): 1.23 fold enrichment (6-mer frequency, TF over GST control)
binding signal (ETV3L): 1.01 fold enrichment (6-mer frequency, TF over GST control)
binding signal (ETS2): 1.09 fold enrichment (6-mer frequency, TF over GST control)
binding signal (ETV7): 1.05 fold enrichment (6-mer frequency, TF over GST control)
binding signal (ETV3): 1.03 fold enrichment (6-mer frequency, TF over GST control)
binding signal (ETV6): 1.04 fold enrichment (6-mer frequency, TF over GST control)
